Source: PubChem BioAssay
D1 antag – antagonists of human D1 dopamine receptor; P21728; HEK293 TREx D1 cells, calcium flux, dopamine EC80; stronger effect = lower value; activity change, negative = inhibition, % at 10 µM; 360,000 compounds, 3.2% hits; AID 504652; in the data active = activity change below about -30%
Target sequence (P21728 whole entry, looked up): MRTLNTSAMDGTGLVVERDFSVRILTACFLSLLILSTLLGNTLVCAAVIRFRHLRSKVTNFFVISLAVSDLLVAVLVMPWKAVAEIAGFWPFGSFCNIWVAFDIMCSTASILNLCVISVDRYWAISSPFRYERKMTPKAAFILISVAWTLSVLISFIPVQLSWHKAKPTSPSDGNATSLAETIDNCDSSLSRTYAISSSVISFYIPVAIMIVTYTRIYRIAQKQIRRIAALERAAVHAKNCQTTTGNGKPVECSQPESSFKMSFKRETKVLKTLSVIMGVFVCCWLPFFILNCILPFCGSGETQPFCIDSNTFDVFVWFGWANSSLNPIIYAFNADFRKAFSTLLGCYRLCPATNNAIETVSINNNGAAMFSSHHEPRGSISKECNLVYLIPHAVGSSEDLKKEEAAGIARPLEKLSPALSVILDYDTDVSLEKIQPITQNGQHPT
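Allosteric or orthosteric antagonism assessed as attenuation of the calcium response to EC80 dopamine, added 180 s after compound, in induced HEK293 Trex D1 cells loaded with no-wash calcium dye.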
TRHR ag – activates the human TRH receptor; TRHR cells, calcium flux fluo-8, FDSS agonist mode; 360,000 compounds, 0.18% hits; P34981; activation, % at 2 µM
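TRHR-expressing cells loaded with fluo-8 calcium dye; 23 nL library compound pin-transferred, kinetic FDSS fluorescence (Ex 480/Em 530) recorded about 180 s for agonist-induced calcium release, before a 10 nM TRH EC20 addition for potentiator mode.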
D1 potentiator – enhances dopamine response at the human D1 receptor; HEK293 TREx D1 cells, calcium flux, dopamine EC20 potentiation; potentiation, % at 10 µM; 360,000 compounds, 0.036% hits; AID 504651; in the data active = potentiation above about 30%
D1 ag – activates the human D1 dopamine receptor | P21728 | HEK293 T-REx D1 cells, calcium flux, agonist mode | activation, % at 2 µM | 360,000 compounds, 1% hits | AID 504660
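Inducible HEK293 T-REx D1 cells, force-coupled to calcium signalling, were plated at 4000 cells/well with tetracycline and held overnight at 30 C. After no-wash calcium dye loading, compound-evoked calcium rise over 180 s flagged agonists.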
TRHR enhancer – TRH receptor (human) allosteric enhancement. enhancement, % at 2 µM. TRHR cells, fluo-8 calcium fluorescence, EC20 TRH enhancement. P34981. 360,000 compounds, 0.66% hits. AID 493056; in the data active = enhancement above about 30%
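TRHR-expressing cells loaded with fluo-8 calcium dye were read kinetically (ex 480/em 530) during compound addition, then stimulated with an EC20 of TRH (10 nM final). Enhancement of the Gq-mediated intracellular calcium response was scored.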
A number is an active result; 0 = inactive; - = no result shown. Compounds with a hit are over-represented: about 4.7% of the library has one in this group of screens. Cut-off read from the data, not from the text of the source, unless noted: active = activation above about 30%; inactive = the rest.

SMILES | D1 antag | TRHR ag | D1 potentiator | D1 ag | TRHR enhancer
Cc1cccc(N2CCN(CCc3ccccc3)CC2)c1C | -50.6 | 0 | 0 | 38.8 | 0
CCC(=NCCc1c[nH]c2ccccc12)c1c(O)n(C)c(=O)n(C)c1=O | -30.9 | 0 | 0 | 0 | 0
Cc1ccc(Cn2nnnc2CN2CCC(n3nnc4cc(C(F)(F)F)ccc43)CC2)cc1 | -39.1 | 0 | 0 | 0 | 0
C=CCN1C(=O)NC(=O)/C(=C/C=C/c2ccccc2)C1=O | -34 | 0 | 0 | 0 | 0
COCCN1C(=O)NC(=O)/C(=C\c2ccc(Br)cc2)C1=O | -55 | 0 | 0 | 0 | 0
O=c1[nH]c2ccccc2c(=O)n1-c1ccc(Cl)c(Cl)c1 | 0 | 0 | 0 | 0 | 0
Cc1cc(-c2ccccc2)cc(-c2ccccc2)[n+]1CCc1ccccc1 | -43 | 0 | 0 | 0 | 0
COC(=O)C1=C(c2cccc3c2S(=O)(=O)c2ccccc2-3)C[C@@H]2CC[C@H]1N2C(=O)N1CCOCC1 | 0 | 0 | 0 | 0 | 0
CN1CCN(c2nc(Cl)ncc2F)CC1 | -32 | 0 | 0 | 0 | 0
CN1C(=O)NC(=O)C2(Cc3ccccc3N3CCOCC32)C1=O (stereo unspecified) | -32 | 0 | 0 | 0 | 0
O=C(Cc1ccc([N+](=O)[O-])cc1)N1CCN(Cc2ccc3c(c2)OCO3)CC1 | -36 | 0 | 0 | 0 | 0
Cc1cc(C)cc(-n2c(=O)[nH]c3ccccc3c2=O)c1 | 0 | 0 | 0 | 0 | 0
C=CC[N+]1(C)CC[C@]23c4c5ccc(O)c4O[C@H]2C(=O)CC[C@@]3(O)[C@H]1C5 (stereo partly specified) | 0 | 0 | 0 | 0 | 0
O=c1[nH]c(=O)n(C2CCCCC2)c(O)c1/C=C/C=Nc1ccccc1 | 0 | 63 | 0 | 175 | 0
CC(N)Cc1cn(Cc2ccccc2)c2ccccc12 (stereo unspecified) | 0 | 0 | 0 | 47 | 0
CCCCc1nc2ccccc2c(=O)n1-c1ccccc1O | 0 | 0 | 0 | 0 | 0
O=C(/C=C/c1ccccc1)c1c(O)n(CCc2ccccc2)c(=O)[nH]c1=O | 0 | 0 | 0 | 0 | 0
Cn1c(=O)n(C)c2cc(CNCCc3ccccc3F)ccc21 | 0 | 0 | 0 | 0 | 0
Cc1cccc(-n2c(/C=C\c3cccc(Br)c3)nc3ccccc3c2=O)c1 | 0 | 0 | 0 | 0 | 0
CCOP(=O)(OCC)C(NS(=O)(=O)c1ccccc1)C(Cl)(Cl)Cl (stereo unspecified) | -32.8 | 0 | 0 | 0 | 0
COc1ccc(-n2c(O)c(/C(C)=N/Nc3ccccc3)c(=O)[nH]c2=O)cc1 | 0 | 0 | 0 | 0 | 0
CN[C@@H]1C[C@@H](c2ccc(Cl)c(Cl)c2)c2ccccc21 | -51.2 | 0 | 0 | 0 | 0
CC1CCC/C=C/C2CC(O)CC2C(O)/C=C/C(=O)O1 (stereo unspecified) | 0 | 0 | 0 | 0 | 0
O=C(c1ccc2c(c1)N(Cc1c(F)cccc1Cl)C(=O)c1ccccc1S2)N1CCC2(CC1)OCCO2 | 0 | 0 | 0 | 0 | 0
CCN(CC)c1ccc(/C=C2\C(=O)NC(=S)N(C)C2=O)o1 | 0 | 0 | 0 | 64.7 | 0
SMILES | D1 antag | TRHR ag | D1 potentiator | D1 ag | TRHR enhancer
CCN(CC)CCSc1nc2ccccc2c(=O)n1-c1ccc(Cl)cc1 | 0 | 0 | 0 | 0 | 0
O=C1CN=C(c2ccccc2Cl)c2cc(Cl)ccc2N1Cc1cccc(Cl)c1 | 0 | 0 | 0 | 0 | 0
COc1ccc(Cl)cc1NC(=O)CN1C(=O)CN=C(c2ccccc2)c2cc(Cl)ccc21 | 0 | 0 | 0 | 0 | 0
Cc1cccc(CSc2nc3c(cc2C#N)CN(C)CC3)c1 | 0 | 0 | 0 | 0 | 0
CCN(CC)S(=O)(=O)c1ccc(NN=C(C#N)C#N)cc1 | 0 | 0 | 0 | 37 | 0
Cc1c(Cl)cccc1NC(=O)CN1C(=O)C(C)N=C(c2ccccc2)c2ccccc21 (stereo unspecified) | 0 | 0 | 0 | 0 | 0
COc1ccc(Cc2nccc3cc(OC)c(OC)cc23)cc1OC | -32 | 0 | 0 | 0 | 0
O=c1c2ccccc2nc(/C=C/c2ccccc2O)n1-c1ccc(Br)cc1 | 0 | 0 | 0 | 0 | 0
COC(=O)C1=C(c2cccc(OCc3ccccc3)c2)C[C@@H]2CC[C@H]1N2C(=O)NCc1cccc(C(F)(F)F)c1 | - | 0 | 0 | 0 | 0
Cc1nc2cc(C(F)(F)F)ccc2n1C1CCN(Cc2nnnn2CCc2ccccc2)CC1 | 0 | 0 | 0 | 0 | 0
CCOc1ccc2nc(NC(=O)c3cccn(Cc4ccccc4)c3=O)sc2c1 | - | 0 | 0 | 33 | 0
COc1ccc(NC(=O)CN2C(=O)C(C)N=C(c3ccccc3F)c3cc(Cl)ccc32)c(OC)c1 (stereo unspecified) | 0 | 0 | 0 | 0 | 0
CCCCCc1nc2ccccc2c(=O)n1-c1ccc(Cl)cc1[N+](=O)[O-] | -44 | 0 | 0 | 0 | 0
Cc1cccc(CN2CC=C(c3noc(CCC(=O)Nc4ccc(C)c(F)c4)n3)CC2)c1 | 0 | 0 | 0 | 0 | 0
Cc1ccc(/C=C2\C(=O)NC(=O)N(CCc3ccc(F)cc3)C2=O)o1 | 0 | 0 | 0 | 0 | 37
Cc1ccc(-c2nc(CN3C(=O)CN=C(c4ccccc4Cl)c4cc(Cl)ccc43)c(C)o2)cc1 | 0 | 0 | 0 | 0 | 0
CCOC(=O)C1CCCN(c2ccc([N+](=O)[O-])c3nonc23)C1 (stereo unspecified) | 0 | 248 | 0 | 752 | 33
Cc1oc(-c2ccc(Cl)cc2)nc1CN1C(=O)CN=C(c2ccccc2)c2ccccc21 | 0 | 0 | 0 | 0 | 0
Cc1ccc(-n2c(O)c(/C=C/C=Nc3ccccc3)c(=O)[nH]c2=O)cc1 | 0 | 0 | 0 | 50 | 0
[O-][n+]1onc2c1CCC1N(O)CCC21O (stereo unspecified) | -30 | 0 | 0 | 0 | 0
Cc1ccc(C[n+]2c(-c3ccc(C)cc3)cc(-c3ccc(C)cc3)cc2-c2ccc(C)cc2)cc1 | 0 | 0 | 0 | 39 | 0
COc1ccc(-c2nc(CN3C(=O)CN=C(c4ccccc4)c4cc(Cl)ccc43)c(C)o2)cc1 | 0 | 0 | 0 | 0 | 0
CC1CCC(C(C)C)C(OC(=O)Cn2c(COc3ccccc3)[n+](C)c3ccccc32)C1 (stereo unspecified) | 0 | 0 | 0 | 41 | 0
O=C1NC(=O)N(CCc2ccc(F)cc2)C(=O)/C1=C\C=C\c1ccccc1 | 0 | 0 | 0 | 0 | 0
O=C(Nc1ccc(Br)cc1C(=O)c1ccccc1Cl)c1ccc(Br)cc1 | 0 | 0 | 0 | 0 | 0
SMILES | D1 antag | TRHR ag | D1 potentiator | D1 ag | TRHR enhancer
Cc1ccccc1OCC(=O)N1CCN(CCc2ccccn2)CC1 | 0 | 0 | 0 | 0 | 0
CN(C)C1(CNC(=O)Nc2ccc(Cl)c(Cl)c2)CCCCC1 | 0 | 0 | 0 | 32 | 0
CCNC(=O)NC(=O)C(C)OC(=O)c1c(C)nn(Cc2ccccc2)c1Cl (stereo unspecified) | 0 | 0 | 0 | 0 | 0
CCOc1ccc(-n2c(O)c(/C=C3\C=Nc4ccccc43)c(=O)[nH]c2=O)cc1 | 0 | 0 | 0 | 32 | 0
Cc1ccc(Cn2nnnc2CN2CCC(n3nnc4cc(C)ccc43)CC2)cc1 | 0 | 0 | 0 | 0 | 0
Cc1ccc(Cn2cccc(C(=O)Nc3cc([N+](=O)[O-])ccc3C)c2=O)cc1 | - | 0 | 0 | 0 | 0
OC(c1cccc(Cl)c1)(c1cccc(Cl)c1)C1CN2CCC1CC2 (stereo unspecified) | -35 | 0 | 0 | 52 | 0
CC(Cc1ccccc1Sc1ccccc1)N(C)C (stereo unspecified) | -68 | 0 | 0 | 0 | 0
